Assay results reported in PubChem BioAssay (NCI).
About 83,000 compounds went through this panel and 20% of them were active in at least one assay; those are over-represented in the sample as a whole.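 Percent growth is the endpoint: 0 to 100 indicates growth inhibition (40 means 60% inhibition), 0 means no net growth, and negative values indicate cell death.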 Values without a mark were called inactive. Activity calls are given as the source filed them. The calls were made as follows: active = growth percent below 10; inactive = the rest.

Tests used:
Test in all cases: NCI-60 one-dose screen, 48 h (100 = growth as untreated, 0 = no growth, -100 = all killed)
Conditions in all cases: 10 µM unless noted
T-47D breast = tested on: T-47D breast
BT-549 breast = tested on: BT-549 breast
MDA-MB-435 melanoma = tested on: MDA-MB-435 melanoma
SW-620 colon = tested on: SW-620 colon
MCF7 breast = tested on: MCF7 breast
HCT-116 colon = tested on: HCT-116 colon
KM12 colon = tested on: KM12 colon
HCC-2998 colon = tested on: HCC-2998 colon

Structure (SMILES)	growth (T-47D breast)	growth (BT-549 breast)	growth (MDA-MB-435 melanoma)	growth (SW-620 colon)	growth (MCF7 breast)	growth (HCT-116 colon)	growth (KM12 colon)	growth (HCC-2998 colon)
Nc1nnc2cc(F)ccc2n1	96%	81.5%	118%	94.1%	96.3%	91.9%	103%	–
c1cc(CNCCNCc2ccncc2)ccn1	91.4%	117%	112%	105%	100%	95.2%	108%	–
c1ccc(Oc2c3ccccc3nc3ccccc23)cc1	56.2%	25.2%	-5.48% (active)	19.2%	14.2%	-25.7% (active)	0.624% (active)	–
O=S(=O)(OCCOS(=O)(=O)c1ccccc1)c1ccccc1	105%	86.4%	107%	102%	88%	87.4%	101%	72.8%
C[C@H](CCC[C@H](C)OS(=O)(=O)c1ccccc1)OS(=O)(=O)c1ccccc1	100%	125%	108%	105%	101%	95.1%	107%	120%
FC(F)(F)c1cc(NC2=NCCN=C(Nc3cc(C(F)(F)F)cc(C(F)(F)F)c3)SS2)cc(C(F)(F)F)c1	15.8%	71.2%	65.1%	52%	31.6%	45.4%	44.2%	76.9%
O=C(NC(=S)N1CC=CCC1)c1ccccc1	110%	93.6%	109%	103%	101%	102%	112%	–
c1ccc(Nc2ccccn2)nc1	84.6%	108%	104%	108%	84.9%	99.8%	116%	–
COc1ccc(C2CCCCC2=O)cc1 (stereo unspecified)	100%	111%	103%	104%	103%	106%	112%	–
N#Cc1ccc(OC(=O)Nc2cc(Cl)cc(Cl)c2)cc1	-12.2% [100 µM] (active)	-27.1% [100 µM] (active)	-9.08% [100 µM] (active)	4.92% [100 µM] (active)	-25.7% [100 µM] (active)	-62.7% [100 µM] (active)	-15% [100 µM] (active)	–
Cc1ccc(C(C)C)c(OCC(=O)O)c1	117%	112%	108%	96%	100%	105%	108%	–
COc1ccc2c(ccc[n+]2C)c1	102%	113%	110%	101%	96.1%	99.8%	90.6%	104%
Cc1cccnc1NC1OC(=O)c2ccccc21 (stereo unspecified)	94.2%	97.6%	103%	106%	102%	90.8%	105%	106%
Cn1c(=O)c2nc3c(=O)n(C)c(=O)n(C)c3nc2n(C)c1=O	91.1%	100%	112%	99.8%	93.8%	92.1%	109%	–
C/C(Cc1ccccc1)=N\O	117%	107%	98.3%	98.4%	107%	101%	103%	–
COc1nc2ccccc2s1	99.2%	90.6%	105%	93%	87.8%	103%	102%	–
CCOC(=O)/C(C#N)=C\c1c[nH]c2ccccc12	86.5%	129%	113%	115%	77%	100%	109%	–
CC(=O)OCC1CCC(COC(C)=O)CC1 (stereo unspecified)	93%	112%	103%	109%	90.9%	103%	99.2%	91.5%
Cc1ccc(N2C(=O)c3cccc4c(N)c(S(=O)(=O)O)cc(c34)C2=O)cc1	112%	131%	115%	109%	110%	102%	99.3%	–
Nc1c(Br)cc(O)c2c1C(=O)c1ccccc1C2=O	93.7%	94.5%	98%	61.7%	83.8%	69.8%	24.7%	–

Structure (SMILES)	growth (T-47D breast)	growth (BT-549 breast)	growth (MDA-MB-435 melanoma)	growth (SW-620 colon)	growth (MCF7 breast)	growth (HCT-116 colon)	growth (KM12 colon)	growth (HCC-2998 colon)
Cn1c(=O)[nH]c2ccccc2c1=O	95.2%	91.3%	101%	–	90.2%	103%	102%	112%
COc1ccc2c(Cl)cc(NC(=O)Nc3c(C)cccc3C)nc2c1	62.2%	93.8%	–	85.3%	75.7%	63.8%	88.8%	95.3%
CCN(CC)c1ccc2nc3ccc(N=Nc4ccc(N(C)C)cc4)cc3[n+](-c3ccccc3)c2c1	0.779% (active)	-23.3% (active)	-87.3% (active)	-82.5% (active)	–	-70.3% (active)	-64.3% (active)	-69.7% (active)
O=S(=O)(O)C(C(I)I)S(=O)(=O)O	118%	118%	–	105%	98.9%	107%	103%	101%
Cc1cc(CO)c(O)c(CO)c1	96.4%	94.7%	106%	99.9%	–	98.2%	107%	96.8%
C=CCC(OC(C)=O)c1ccc(OC)c(OC)c1 (stereo unspecified)	112%	116%	110%	98%	–	103%	99%	–
NCC(O)C(O)C(O)C(O)CO (stereo unspecified)	84.1%	91.3%	100%	97.2%	97.1%	86.4%	98.5%	–
COc1ccc(Br)c(C=O)c1	69.9%	76.6%	49.8%	–	31.5%	22.5%	93.7%	86%
O=C(N/N=C\c1ccc(Cl)cc1Cl)c1ccncc1	96.6%	65.7%	105%	111%	87.2%	101%	112%	–
Cn1c(=O)c2[nH]c(CCCCC(=O)O)nc2n(C)c1=O	113%	106%	110%	101%	–	106%	106%	111%
COc1cc(OC)c2cc(C(=O)c3ccc(C#N)cc3)c(=O)oc2c1	88.2%	87.3%	–	106%	97.1%	92.1%	97.5%	107%
O=C1C=CC(=O)C2=C1CCCC2	85.3%	91.6%	102%	–	70.6%	91.8%	92.3%	123%
NC(=S)N/N=C/c1ccc(OC(=O)COc2ccc(Cl)cc2)cn1	33.9%	55%	59.1%	46.3%	23.6%	39.7%	64.8%	–
Nc1cc2c(cc1Cl)C(=O)c1ccccc1C2=O	35.7%	37.9%	90.1%	–	65.9%	1.71% (active)	28.8%	69%
Cc1c(-c2ccc(C3CCCCC3)cc2)nc2ccc(F)cc2c1C(=O)O	66.1%	65.2%	–	30.6%	27%	24.8%	32%	49.9%
C=C(c1ccc(N(C)C)cc1)c1ccc(N(C)C)cc1	26.9%	-5.95% (active)	-67.6% (active)	–	13.5%	5.45% (active)	26.5%	5.58% (active)
O=c1[nH]c(=O)c2cc(Cl)cc(Cl)c2[nH]1	111%	91.4%	113%	105%	–	98.3%	106%	–
N#CCCN1C(=O)CCC1C(=O)O (stereo unspecified)	121%	107%	110%	96.6%	–	97.6%	103%	–
O=C(c1ccccc1O)N1CCCC1	95.6%	88.9%	–	100%	90.6%	88.5%	107%	101%
